Reference: PubChem BioAssay (NCATS)
Inconclusive results are not listed. Entries that show only a call come without a potency. A number with no mark means an inactive call. Active and inactive are the calls of the source. Calls follow the shape of the dose curve; as a rule, active = well fitted curve in the direction sought with a large enough effect; inconclusive = small, poorly fitted or top-dose-only effect, or another doubt; inactive = no such curve, though single readings can be large; an effect the other way counts as inactive or inconclusive.

Assays:
[1] = target: Cytochrome P450 3A7 (Homo sapiens) (UniProt P24462); assay: Cytochrome P450 family 3 subfamily A member 7 (CYP3A7) small molecule antagonists: luciferase biochemical qHTS assay (AID 1963596); also: nearly all actives have a fitted effect of over 40% in size
Procedure, shortened: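 Recombinant CYP3A7 P450-Glo luminescent assay: enzyme-proluciferin substrate mix preincubated with compound 10 min at room temperature, reaction started with NADPH regeneration system for 1 h. Luciferin detected by luminescence; ketoconazole as positive control.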

[2] = Viability qHTS for spleen associated tyrosine kinase inhibitor (SYKi) naive MV4-11 cells (AID 1963823); also: nearly all actives have a fitted effect of over 40% in size; also: potency is read from the fitted curve at half-maximal effect
Procedure, shortened: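 Cells: MV4-11, SYK inhibitor naive, 500 per well. Treatment: library compounds, 72 hr, 37 C, 5% CO2. Read-out: CellTiter-Glo luminescence after 10 min RT.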

[3] = Viability qHTS for spleen associated tyrosine kinase inhibitor (SYKi) drug resistant MV4-11 cells (AID 1963824); also: nearly all actives have a fitted effect of over 35% in size; also: potency is read from the fitted curve at half-maximal effect
Procedure, shortened: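 SYK-inhibitor-resistant MV4-11 AML cells were seeded at 500 per well onto compound and cultured 72 hours (37 °C, 5% CO2). CellTiter-Glo was then added, and after 10 min at room temperature, luminescence gave viability.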

[4] = Cellular viability qHTS for adrenocortical cancer (ACC) cell line SW-13 (AID 1963989); details: SW-13 ACC cells viability, CellTiter-Glo, 48 h; activity (max response): hits give low values; also: nearly all actives have a fitted effect of over 65% in size; also: potency is read from the fitted curve at half-maximal effect;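 as to activity (max response): cells grown in serum-free medium with ITS supplement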
Procedure, shortened: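 Viability was read as CellTiter-Glo luminescence after 48 h compound treatment (up to 46 uM final) of SW-13 cells grown serum-free; titration curves were fit with a four-parameter logistic model to give IC50 and efficacy.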

[5] = Cellular viability qHTS for adrenocortical cancer (ACC) cell line NCI-H295R (AID 1963990); also: nearly all actives have a fitted effect of over 60% in size; also: potency is read from the fitted curve at half-maximal effect
Procedure, shortened: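 CellTiter-Glo ATP luminescence, read 48 h after compound addition, measured viability of NCI-H295R adrenocortical cells grown serum-free with ITS. Final concentrations spanned up to 46 uM. Data normalized to DMSO and doxorubicin, fitted for IC50 and maximal response.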

Cytochrome P450 3A7 (Homo sapiens), sequence (P24462 whole entry, looked up): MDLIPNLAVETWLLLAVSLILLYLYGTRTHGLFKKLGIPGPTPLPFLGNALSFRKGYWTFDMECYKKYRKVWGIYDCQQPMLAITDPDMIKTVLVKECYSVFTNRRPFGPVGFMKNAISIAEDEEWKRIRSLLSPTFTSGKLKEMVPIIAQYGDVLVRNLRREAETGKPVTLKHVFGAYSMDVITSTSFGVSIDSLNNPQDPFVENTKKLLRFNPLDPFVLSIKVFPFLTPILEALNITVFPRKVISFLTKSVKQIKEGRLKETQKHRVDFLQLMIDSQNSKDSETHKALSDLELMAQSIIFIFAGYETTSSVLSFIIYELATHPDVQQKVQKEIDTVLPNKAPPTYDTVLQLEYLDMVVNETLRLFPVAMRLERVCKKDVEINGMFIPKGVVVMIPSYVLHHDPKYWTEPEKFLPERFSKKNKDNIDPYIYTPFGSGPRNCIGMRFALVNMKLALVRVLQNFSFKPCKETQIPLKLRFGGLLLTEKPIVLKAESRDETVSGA

Row | Structure (SMILES) | Potency [1] | Potency [2] | Potency [3] | Potency [4] | Potency [5] | activity (max response) [4]
1 | COc1cc2ncnc(Nc3ccc(F)c(Cl)c3)c2cc1NC(=O)/C=C/CN1CCCCC1 | inactive | 1640 nM (active) | 1640 nM (active) | 708 nM (active) | 4470 nM (active) | –
2 | CCCCS(=O)(=O)N[C@@H](Cc1ccc(OCCCCC2CCNCC2)cc1)C(=O)O | inactive | inactive | inactive | – | inactive | 11.9%
3 | CN(C)CC[C@@H](c1ccc(Br)cc1)c1ccccn1 | inactive | inactive | inactive | – | inactive | 2.25%
4 | CCOc1cc(NC(C)=O)ccc1C(=O)OC | inactive | inactive | inactive | – | inactive | 1.95%
5 | C=CCNC(N)=S | inactive | inactive | inactive | – | inactive | 13%
6 | Nc1nc(-c2ccccc2)c(Br)c(=O)[nH]1 | inactive | inactive | inactive | – | inactive | 0.407%
7 | O=C(/C=C/c1ccccc1)OCc1ccccc1 | inactive | inactive | inactive | – | inactive | 5.62%
8 | Oc1ccc(C(O)CNCCCCCCNCC(O)c2ccc(O)c(O)c2)cc1O (stereo not given) | inactive | inactive | inactive | – | inactive | -8.39%
9 | CC1(C)[C@@H](OC(=O)CCC(=O)O)CC[C@]2(C)[C@H]3C(=O)C=C4[C@@H]5C[C@@](C)(C(=O)O)CC[C@]5(C)CC[C@@]4(C)[C@]3(C)CC[C@@H]12 | inactive | inactive | inactive | – | inactive | 2.49%
10 | COC(=O)/C=C\C(=O)OC | inactive | inactive | inactive | – | inactive | 9.62%
